Drawing on PubChem BioAssay (NCI), this text covers growth for 38 compounds.

Molecules are shown by their SMILES. The panel holds about 83,000 compounds, 20% with a hit somewhere; the sample as a whole holds those more often.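 Cells were grown in 96-well plates and exposed to the test compound at a single concentration for 48 hours; results are reported as percent growth, with values below 10 considered active.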 Values without a mark were called inactive. The source made the active and inactive calls.

In the first experiment the test system is HOP-62 NSCLC. Put plainly: NCI-60 one-dose screen, 48 h (100 = growth as untreated, 0 = no growth, -100 = all killed). The conditions noted are these: 10 µM unless noted.
In the case of `COc1ccc(/C=C/C(=O)N2CCC(O)CC2)cc1OC1CCCC1`, the growth is 95.1%.

`CCCCOC(=O)C1OC(Oc2ccc3c(C)cc(=O)oc3c2)[C@@H](OC(C)=O)C(OC(C)=O)C1OC(C)=O` (stereo partly specified): the growth is 98.7%.

With `CC(=O)OC[C@H](O)[C@@]1(O)CC[C@H]2[C@@H]3CCC4=CC(=O)CC[C@]4(C)[C@H]3[C@@H](O)C[C@@]21C`, the growth is 115%.

For the compound `CCOC(=O)c1[nH]c2cc(Cl)ccc2c1[C@@H](C(=O)NC(C)(C)C)N(CC)C(=O)CCCCC#Cc1cccc2c1CN(C1CCC(=O)NC1=O)C2=O` (stereo partly specified), the growth was 20.7%.

Consider `O=c1oc2ccccc2cc1-c1csc(N=Nc2c(O)[nH]c3ccc(Cl)cc23)n1`, for which the growth was 117%.

For the compound `CCN1CCN(c2nc3ccccc3c3c(=O)c4cc(F)ccc4sc23)CC1`, the growth was 73.2%.

As for `COc1cc2oc(-c3ccc(O)cc3)cc(=O)c2c(O)c1I`, the growth is 126%.

On to `COc1ccc(NS(=O)(=O)c2ccc(-c3cnc(C4CC4)o3)cc2)cc1`, for which the growth is 54.8%.

Consider `O=C(N/N=C(\CS(=O)(=O)c1ccccc1)c1cc2cc(Br)ccc2oc1=O)c1ccccc1`, for which the growth is 114%.

For `C[C@]1(CO)C[C@@H](O)C[C@]2(C)[C@@H]1CC[C@@]13C[C@@H]4[C@@H](C[C@H]12)[C@]4(C)C3`, the growth was 101%.

As to `O=C(NC1CC1)c1cc2n(n1)CC(c1ccccc1)N2` (stereo unspecified), the growth is 102%.

On to `Cc1cccc2c(=O)c3c(sc12)c(NCCNCCO)nc1ccccc13`, for which the growth was 22.6%.

Regarding `COC(=O)[C@@]12CC[C@@H](C)[C@]3(C[C@@H](c4ccoc4)OC3=O)[C@H]1CC[C@@H]1O[C@@]12C`, the growth was 94.2%.

In the case of `O=C1c2c(c3c4cc(Br)ccc4[nH]c3c3ccc4ccccc4c23)C(=O)N1O`, the growth is 79.6%.

Regarding `NS(=O)(=O)c1ccc(C(=O)N/N=C(\CS(=O)(=O)c2ccccc2)c2cc3cc(Br)ccc3o2)cc1`, the growth was 96%.

For `O=c1oc2ccccc2cc1-c1csc(N=Nc2c(O)[nH]c3ccc(Br)cc23)n1`, the growth is 104%.

Regarding `O=C(N/N=C/c1ccc(OC(F)F)c(OC2CCCC2)c1)c1cnn2c1NC(c1ccccc1)C2` (stereo unspecified), the growth is 84.9%.

Take `COc1ccc(/C=N/NC(=O)c2cnn3c2NC(c2ccccc2)C3)cc1OC1CCCC1` (stereo unspecified): the growth was 87.9%.

For the compound `CCCCCCCC/C=C\CCCCCCCCOc1cccc(CC(=O)NCC[N+]2(C)CCOCC2)c1`, the growth is 66.3%.

`COC(=O)c1c2c(c(C)[n+]([O-])c1C)C(=O)C(NCc1ccc(O)cc1)=CC2=O`: the growth is -7.28% (active).

Take `COc1c(O)c2c3c(c1OC)-c1ccccc1CC3N(S(=O)(=O)c1ccc(C)cc1)CC2` (stereo unspecified): the growth is 41.6%.

In the case of `COc1cc(/C=N/NC(=O)c2cnn3c2NC(c2ccccc2)C3)ccc1OC1CCCC1` (stereo unspecified), the growth is 35.1%.

Turning to `CCOC(=O)c1cnn(CC(O)c2ccc(F)cc2)c1NC(=O)Nc1ccccc1F` (stereo unspecified), the growth is 101%.

For `CCCN1CCN(c2ccc3nc(-c4ccc5nc(-c6ccc(C(F)(F)F)cc6)[nH]c5c4)[nH]c3c2)CC1`, the growth was -62.6% (active).

As to `CCCCCCCC/C=C\CCCCCCCCOc1cccc(CC(=O)NCC[N+](C)(C)C)c1`, the growth was 62.9%.

As for `NC(=S)N/N=C1\c2ccccc2-c2c(F)c(F)c(F)c(F)c21`, the growth is 75.6%.

For `COc1cc(/C=C/C(=O)CC(=O)/C=C/c2cc(Br)c(OC)c(OC)c2)cc(Br)c1OC`, the growth was 93.1%.

Regarding `COc1cccc2c(=O)c3c(sc12)c(NCCN(C)C)nc1ccccc13`, the growth was 27.2%.

On to `Cc1cccc2c(=O)c3c(sc12)c(NCCCN)nc1ccccc13`, for which the growth is 9.12% (active).

Take `O=C(c1ccc2ncc(-c3nc(NC4CC4)ncc3F)n2c1)N1CCOCC1`: the growth is 7.33% (active).

As to `O=S(=O)(Nc1ccccc1Cl)c1ccc(-c2cnc(C3CC3)o2)cc1`, the growth was 34.1%.

As to `O=c1oc2ccccc2cc1-c1csc(N/N=C/c2cc3ccccc3nc2Cl)n1`, the growth was 109%.

For `CCCCCCCC/C=C\CCCCCCCCOc1cccc(CC(=O)NCC[N+]2(C)CCCC2)c1`, the growth was 69.5%.

Turning to `CCC(C)Oc1cc(/C=N/NC(=O)c2cnn3c2NC(c2ccccc2)C3)ccc1OC` (stereo unspecified), the growth is 37.2%.

For `Cl.Fc1c[c-]c(-c2ccccn2)c(F)c1.[Pt].c1ccc([PH+](CC[PH+](c2ccccc2)c2ccccc2)c2ccccc2)cc1`, the growth is -65.8% (active).

Turning to `CCN(CC)c1ccc2c(c1)OS(=O)(=O)N=C2`, the growth was 99.9%.

Take `NC(=O)c1cccc(-n2ccc3cc(NC(=O)Nc4ccc(Cl)c(Cl)c4)ccc32)n1`: the growth is 81.1%.

With `COc1ccc(C2=NOC(CC(=O)N(CCO)CCO)C2)cc1OC1CCCC1` (stereo unspecified), the growth is 102%.

For a further experiment, the system named is NCI-H460 lung. The description is as above. The conditions noted are these: 10 µM unless noted.
Consider `COc1ccc(/C=C/C(=O)N2CCC(O)CC2)cc1OC1CCCC1`, for which the growth is 104%.

Regarding `CCCCOC(=O)C1OC(Oc2ccc3c(C)cc(=O)oc3c2)[C@@H](OC(C)=O)C(OC(C)=O)C1OC(C)=O` (stereo partly specified), the growth is 105%.

As for `CC(=O)OC[C@H](O)[C@@]1(O)CC[C@H]2[C@@H]3CCC4=CC(=O)CC[C@]4(C)[C@H]3[C@@H](O)C[C@@]21C`, the growth was 97.3%.

Take `CCOC(=O)c1[nH]c2cc(Cl)ccc2c1[C@@H](C(=O)NC(C)(C)C)N(CC)C(=O)CCCCC#Cc1cccc2c1CN(C1CCC(=O)NC1=O)C2=O` (stereo partly specified): the growth is 13.9%.

As to `O=c1oc2ccccc2cc1-c1csc(N=Nc2c(O)[nH]c3ccc(Cl)cc23)n1`, the growth is 99.9%.

In the case of `CCN1CCN(c2nc3ccccc3c3c(=O)c4cc(F)ccc4sc23)CC1`, the growth is 38.5%.

Regarding `COc1cc2oc(-c3ccc(O)cc3)cc(=O)c2c(O)c1I`, the growth was 101%.

In the case of `COc1ccc(NS(=O)(=O)c2ccc(-c3cnc(C4CC4)o3)cc2)cc1`, the growth is 33.2%.

On to `O=C(N/N=C(\CS(=O)(=O)c1ccccc1)c1cc2cc(Br)ccc2oc1=O)c1ccccc1`, for which the growth was 99.7%.

Take `C[C@]1(CO)C[C@@H](O)C[C@]2(C)[C@@H]1CC[C@@]13C[C@@H]4[C@@H](C[C@H]12)[C@]4(C)C3`: the growth is 104%.

With `O=C(NC1CC1)c1cc2n(n1)CC(c1ccccc1)N2` (stereo unspecified), the growth was 100%.

In the case of `Cc1cccc2c(=O)c3c(sc12)c(NCCNCCO)nc1ccccc13`, the growth was 9.95% (active).

Consider `COC(=O)[C@@]12CC[C@@H](C)[C@]3(C[C@@H](c4ccoc4)OC3=O)[C@H]1CC[C@@H]1O[C@@]12C`, for which the growth was 103%.

Take `O=C1c2c(c3c4cc(Br)ccc4[nH]c3c3ccc4ccccc4c23)C(=O)N1O`: the growth was 83.8%.

With `NS(=O)(=O)c1ccc(C(=O)N/N=C(\CS(=O)(=O)c2ccccc2)c2cc3cc(Br)ccc3o2)cc1`, the growth is 96.3%.

On to `O=c1oc2ccccc2cc1-c1csc(N=Nc2c(O)[nH]c3ccc(Br)cc23)n1`, for which the growth was 100%.

`O=C(N/N=C/c1ccc(OC(F)F)c(OC2CCCC2)c1)c1cnn2c1NC(c1ccccc1)C2` (stereo unspecified): the growth was 82.4%.

Consider `COc1ccc(/C=N/NC(=O)c2cnn3c2NC(c2ccccc2)C3)cc1OC1CCCC1` (stereo unspecified), for which the growth was 100%.

Regarding `CCCCCCCC/C=C\CCCCCCCCOc1cccc(CC(=O)NCC[N+]2(C)CCOCC2)c1`, the growth is 67%.

As to `COC(=O)c1c2c(c(C)[n+]([O-])c1C)C(=O)C(NCc1ccc(O)cc1)=CC2=O`, the growth was -3.38% (active).

Regarding `COc1c(O)c2c3c(c1OC)-c1ccccc1CC3N(S(=O)(=O)c1ccc(C)cc1)CC2` (stereo unspecified), the growth was 23.3%.

In the case of `COc1cc(/C=N/NC(=O)c2cnn3c2NC(c2ccccc2)C3)ccc1OC1CCCC1` (stereo unspecified), the growth was 2.88% (active).

On to `CCOC(=O)c1cnn(CC(O)c2ccc(F)cc2)c1NC(=O)Nc1ccccc1F` (stereo unspecified), for which the growth was 105%.

As to `CCCN1CCN(c2ccc3nc(-c4ccc5nc(-c6ccc(C(F)(F)F)cc6)[nH]c5c4)[nH]c3c2)CC1`, the growth was -88.5% (active).

Regarding `CCCCCCCC/C=C\CCCCCCCCOc1cccc(CC(=O)NCC[N+](C)(C)C)c1`, the growth is 57.9%.

Regarding `NC(=S)N/N=C1\c2ccccc2-c2c(F)c(F)c(F)c(F)c21`, the growth is 76.6%.

In the case of `COc1cc(/C=C/C(=O)CC(=O)/C=C/c2cc(Br)c(OC)c(OC)c2)cc(Br)c1OC`, the growth was 109%.

`COc1cccc2c(=O)c3c(sc12)c(NCCN(C)C)nc1ccccc13`: the growth was -53.1% (active).

For the compound `Cc1cccc2c(=O)c3c(sc12)c(NCCCN)nc1ccccc13`, the growth was -52.7% (active).

In the case of `O=C(c1ccc2ncc(-c3nc(NC4CC4)ncc3F)n2c1)N1CCOCC1`, the growth was 4.24% (active).

With `O=S(=O)(Nc1ccccc1Cl)c1ccc(-c2cnc(C3CC3)o2)cc1`, the growth is 18%.

For `O=c1oc2ccccc2cc1-c1csc(N/N=C/c2cc3ccccc3nc2Cl)n1`, the growth is 99.7%.

In the case of `CCCCCCCC/C=C\CCCCCCCCOc1cccc(CC(=O)NCC[N+]2(C)CCCC2)c1`, the growth is 54.3%.

`CCC(C)Oc1cc(/C=N/NC(=O)c2cnn3c2NC(c2ccccc2)C3)ccc1OC` (stereo unspecified): the growth is 11.5%.

As to `Cl.Fc1c[c-]c(-c2ccccn2)c(F)c1.[Pt].c1ccc([PH+](CC[PH+](c2ccccc2)c2ccccc2)c2ccccc2)cc1`, the growth was -75.3% (active).

On to `CCN(CC)c1ccc2c(c1)OS(=O)(=O)N=C2`, for which the growth is 109%.

Consider `NC(=O)c1cccc(-n2ccc3cc(NC(=O)Nc4ccc(Cl)c(Cl)c4)ccc32)n1`, for which the growth was 75.4%.

As to `COc1ccc(C2=NOC(CC(=O)N(CCO)CCO)C2)cc1OC1CCCC1` (stereo unspecified), the growth was 103%.
